Test results as given in PubChem BioAssay AID651784 (National Center for Advancing Translational Sciences (NCATS), 2012).
Inconclusive results are not listed. Activity calls are given as the source filed them. The call rests on the fitted dose curve; in most records, active means well fitted inhibition curve with a large enough effect; inconclusive means small, poorly fitted or top-dose-only effect; inactive means no such curve, though single readings can be large or run the other way.

Experiment: Acumen qHTS Assay for Inhibitors of the mTORC1 Signaling Pathway in MEF (Tsc2-/-, p53-/-) Cells: Hit Validation;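 further: phospho-rpS6 Ser235/236 immunofluorescence normalized to propidium iodide cell count; nearly all actives have a fitted effect of over 65% in size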;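 on activity change, negative = inhibition: cells exposed to compound for 24 hours; plate controls were DMSO for no effect and 7.5 nM rapamycin control for full effect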
Conditions: Acumen imaging; activity change, negative = inhibition: at 37.3 µM (top of the series)
Potency means the concentration at half of the fitted maximal effect.

SMILES | activity change, negative = inhibition [%] | Potency
COc1cc(CNc2ccc3c(c2)ncn3C(C)C)cc(OC)c1OC | -25.9 | –
COc1ccc2nc(NC(=O)c3nc(S(=O)(=O)Cc4ccccc4F)ncc3Cl)sc2c1 | -106 | –
Cc1ccc(-c2nnc(Nc3cccc(Cl)c3)c3ccccc23)cc1S(=O)(=O)N1CCN(C)CC1 | -42.6 | –
CCCCOC(=O)c1ccc(NC(=O)c2sc3nc(C)cc(C)c3c2N)cc1 | -72 | –
CC(C)(C)OC(=O)N1CCC(c2c(C(=O)NCCN3CCC(Cc4ccccc4)CC3)cnn2-c2cccc(Cl)c2)CC1 | -98.8 | –
Cc1cc(C)c(NC(=O)Cn2c(=O)n(Cc3ccc(C(=O)NCc4ccc5c(c4)OCO5)cc3)c(=O)c3ccccc32)c(C)c1 | – | 5.85 µM (active)
CCCCS(=O)(=O)c1oc(-c2cccs2)nc1S(=O)(=O)c1ccc(F)cc1 | – | 3.69 µM (active)
CCOc1ccc(NC(=O)CSc2oc(-c3ccc(F)cc3)nc2S(=O)(=O)c2ccc(C)cc2)cc1 | – | 4.65 µM (active)
CC(C)CCNC(=O)Nc1ccc2c(c1)N(C)C(=O)c1ccccc1S2 | -8.55 | –
COc1ccc(CCN2CCC(CNC(=O)c3cnn(-c4cccc(Cl)c4)c3C3CCN(C(=O)OC(C)(C)C)CC3)CC2)cc1 | – | 6.56 µM (active)
Cc1ccc(CS(=O)(=O)c2ncc(Cl)c(C(=O)Nc3nnc(C(C)C)s3)n2)cc1 | – | 5.85 µM (active)
COc1cc(-c2ccno2)ccc1S(=O)(=O)N1CCN(c2cc(C)ccc2C)CC1 | -45.4 | –
C#CCN1C(=O)C(O)(CC(=O)c2ccc(OC)c(OC)c2)c2cc(Br)ccc21 (stereo not drawn) | -24.1 | –
COc1ccc(OC)c(NC(=O)c2nnn(CC(=O)Nc3ccc(C(C)C)cc3)c2N)c1 | -27.6 | –
COc1ccc(N2CC(c3nc(-c4cc(OC)c(OC)c(OC)c4)no3)CC2=O)cc1Cl (stereo not drawn) | 5.08 | –
Cc1ccc(S(=O)(=O)c2nc(-c3ccco3)oc2SC(C)c2ccccc2)cc1 (stereo not drawn) | -7.74 | –
CCOC(=O)Cn1c(=O)c2c(nc(N3CCOCC3)n2Cc2ccccc2)n(C)c1=O | – | 2.93 µM (active)
COc1ccc(CNC(=O)Cn2c(SCC(=O)Nc3ccc(C)c(C)c3)nc3ccccc32)cc1 | -79.6 | –
CCS(=O)(=O)c1ncc(Cl)c(C(=O)Nc2ccc(S(=O)(=O)N(C)c3ccccc3)cc2)n1 | – | 1.47 µM (active)

SMILES | activity change, negative = inhibition [%] | Potency
Cc1ccc(Nc2nc(C(N)=O)c(NC(=O)c3ccccc3Br)s2)cc1 | – | 5.85 µM (active)
CCSc1ccccc1C(=O)Nc1ccc(-c2nc3ccccc3s2)c(O)c1 | – | 13.1 µM (active)
CCCCOc1cccc(C(=O)N(Cc2cccs2)c2ccc(OC)cc2)c1 | – | 16.5 µM (active)
COc1ccc(-c2ccc(CCC(=O)O)n2-c2ccccc2O)cc1 | -2.33 | –
Cc1noc(/C=C/N(C)C)c1S(=O)(=O)N1CCCC(C(=O)Nc2ccc(F)cc2F)C1 (stereo not drawn) | – | 1.85 µM (active)
CCC(C)Sc1oc(-c2ccco2)nc1S(=O)(=O)c1ccc(C)cc1 (stereo not drawn) | 3.02 | –
CC(C)S(=O)(=O)c1oc(-c2cccs2)nc1S(=O)(=O)c1ccc(F)cc1 | – | 0.736 µM (active)
CC(C)OCc1cc(CN2CCN(c3cccc(C(F)(F)F)c3)CC2)c(O)c2ncccc12 | – | 11.7 µM (active)
Cc1nn(CCCC(=O)NCc2ccccc2)c(=O)c2c1sc1ccccc12 | 13.7 | –
Cc1c(C(=O)OCCOc2ccccc2)[nH]c2c1C(=O)CC(c1ccccc1)C2 (stereo not drawn) | – | 0.117 µM (active)
Cc1ccc2occ(CC(=O)Nc3ccc(Cl)c(C(F)(F)F)c3)c2c1 | -19.2 | –
Cc1cccc(N(C)S(=O)(=O)c2ccc(-c3cc(C)no3)s2)c1 | -13.9 | –
COc1ccc(CCN2C(=O)c3[nH]nc(-c4ccccc4O)c3C2c2cccc(OC)c2)cc1 (stereo not drawn) | – | 5.85 µM (active)
Cc1ccc(-c2noc(CCC(=O)N(C)c3ccccc3F)n2)cc1 | 5.93 | –
CC(C)(C)C(=O)Nc1ccc(-c2nc3ccc(NC(=O)C(C)(C)C)cc3[nH]2)cc1 | -3.72 | –
COC(=O)c1ccccc1NC(=O)Cn1c(=O)n(-c2ccc(C)cc2)c(=O)c2ccccc21 | – | 5.85 µM (active)
Cc1cccc(-n2nnnc2S(C)(=O)=O)c1 | -92 | –
CCc1cnc2c(c1SCC(=O)NCc1ccc(F)cc1)c(=O)n(C)c(=O)n2C | 5.42 | –
CCN1CCN(c2ccc(NS(=O)(=O)c3c(C)nc4sccn4c3=O)cc2Cl)CC1 | -78.4 | –
